Source: PubChem (National Center for Advancing Translational Sciences (NCATS))
An excerpt weighted towards active compounds, which were near 9.3% of everything screened.
Vaccinia mCherry: inhibitors of vaccinia virus infection (mCherry reporter signal). Vaccinia virus mCherry reporter infection, fluorescence. Potency, µM (titrated, usually from 36.5 µM), without a hit: at the top dose activity change, negative = inhibition, most hits filed as inhibitors. 310,000 compounds, 0.63% hits; calls by dose curve; tested in A549 cells; further: potency means the concentration at half of the fitted maximal effect; nearly all actives have a fitted effect of over 35% in size
FMDV inh: blocks foot and mouth disease virus; FMDV antiviral cell-based qHTS; Potency, µM (top dose mostly 57.9 µM), inactives show at the highest dose activity change, negative = inhibition, most hits filed as inhibitors; 410,000 compounds, 1.2% hits; calls by dose curve; tested in HEK293T cells; further: read-out not given here; potency means the concentration at half of the fitted maximal effect; nearly all actives have a fitted effect of over 45% in size
HCMV antiviral: human cytomegalovirus inhibition | HFF cells, HCMV-luciferase reporter, 72 h; hits give low values | 410,000 compounds, 4.5% hits | AID 1259415 | activity change, negative = inhibition, % at 57.5 µM; in the data active means activity change below about -60%; inconclusive means no clear call, values can overlap the other calls; inactive means above about -39%
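Two-dose cell screen: HFF monolayers treated with compounds and infected with luciferase-expressing HCMV at 1 PFU/cell, 72 h at 37C, then lysed for luciferase measurement.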
Vaccinia Venus: inhibitors of vaccinia virus (Venus reporter); Vaccinia virus Venus reporter expression, fluorescence; Potency, µM (top dose mostly 36.5 µM), without a hit: at the top dose activity change, negative = inhibition, most hits filed as inhibitors; 330,000 compounds, 0.46% hits; AID 720580; calls by dose curve; tested in A549 cells; further: potency means the concentration at half of the fitted maximal effect; nearly all actives have a fitted effect of over 30% in size
HCV inh: inhibitors of hepatitis C virus infection | Huh7.5.1 HCVcc-Cre infection, luciferase reporter, 44 h | 340,000 compounds, 3.4% hits | Potency, µM (doses to about 41.8 µM), for inactives: top-dose activity change, negative = inhibition, most hits filed as inhibitors; further: potency means the concentration at half of the fitted maximal effect
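Seed cells (1,000/well) for 4 h; treat with compound and infect with HCVcc-Cre, moi about 0.5. Incubate 44 h, then detect luciferase activity.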
Sm TGR inh: inhibitors of Schistosoma mansoni thioredoxin glutathione reductase; Q962Y6; purified TGR, DTNB reduction, TNB absorbance 405 nm; Potency, µM (doses to about 114 µM), for inactives: at the top dose activity change, negative = inhibition, usual class: inhibitors; 360,000 compounds, 3% hits; AID 485364; further: potency means the concentration at half of the fitted maximal effect; nearly all actives have a fitted effect of over 60% in size
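TGR 20 nM + NADPH 100 uM (dispensed conc.), cpd preinc 15 min RT; start with NADPH (500 uM addition) then DTNB (15 mM addition). Kinetic TNB absorbance, 405 nm filter. Four-parameter Hill fit across titration.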
The depositor's hits bear a star; i = inactive; u = inconclusive; x = not tested or not shown; + = active, no number; ! = not confirmed by another sample; [ ] = another dose, or the depositor's remark. Unless noted, the call rests on the fitted dose curve; in most records, active means well fitted curve in the direction sought with a large enough effect; inconclusive means small, poorly fitted or top-dose-only effect, or another doubt; inactive means no such curve, though single readings can be large; an effect the other way counts as inactive or inconclusive. On the % scale 0 is the no-effect control and ±100 the full control effect.

SMILES | Vaccinia mCherry | FMDV inh | HCMV antiviral | Vaccinia Venus | HCV inh | Sm TGR inh
CCc1ccc(S(=O)(=O)c2cn(CC)c3cc(N4CCOCC4)c(F)cc3c2=O)cc1 | -7.6% | -8.4% | -5.1 | -16.5% | x | -1.0%
CCN1CCN(c2cc(C)c3cc(NC(=S)N4CCOCC4)ccc3n2)CC1 | x | 30.2% | -26.6 | x | u | 2.6%
C=Cc1ccc(Cn2c(C)c(C(=O)NCc3ccc(Cl)c(Cl)c3)sc2=O)cc1 | 5.7% | -24.7% | u | -21.3% | x | x
CCN(CC)P(=O)(Nc1ccc([N+](=O)[O-])cc1)c1c(C)nn(CCC#N)c1NC(=O)c1ccc(Cl)cc1 (stereo not drawn) | i | 20.9% | -17.1 | 3.9% | 11.7% | 6.3%
CN(CCc1ccccc1)C(=O)c1ccc(NC(=O)Cc2cccc([N+](=O)[O-])c2)cc1 | u | u | -32.9 | u | -28.7% | x
O=C(NCc1csc2ccccc12)Nc1cc(Cl)cc(Cl)c1 | -27.8% | u | -62.4* | -17.4% | u | 1.9%
COc1ccc(CC(NC(C)=O)C(=O)NC2CCN(S(=O)(=O)c3ccc(NC(C)=O)cc3)CC2)cc1OC (stereo not drawn) | -25.6% | 0.3% | u | -8.5% | 0.6% | 0.1%
O=C(/C=C/c1ccc2ccccc2n1)N1CCN(S(=O)(=O)c2ccccc2F)CC1 | x | u | -96.8* | x | u | -8.8%
COC(=O)[C@@H]1C[C@@]2(O)[C@H](O)[C@H](O)[C@H](O)C[C@H]2N1Cc1cc(OC)cc(OC)c1 | -2.3% | 2.4% | 7.6 | 9.7% | 17.7%[8.37 µM] | 1.7%
O=C(O)c1cnn(-c2ccccc2)c1-c1ccncc1 | -5.7% | -17.2% | -22.3 | -20.1% | 4.0% | -9.7%
COc1cccc(CNc2nc3cc(-c4ccc(C)cc4)sc3c(=O)n2C)c1OC | -12.5% | 4.6% | 2.2 | -23.1% | x | x
CCOc1ccc(-n2c(C)c(C(C)=O)c3cc(O)ccc32)cc1 | x | -6.6% | -61.7* | x | 8.1% | 2.3%
CC(C)Cn1nc(NC(=O)c2cccs2)c2cc3ccccc3nc21 | x | -12.1% | 77.0 | x | 8.91µM* | 5.7%
Cn1c(=O)c2c(ncn2CC(=O)Nc2ccccc2Sc2ccccc2)n(C)c1=O | -11.3% | x | -76.2* | -20.0% | -8.9% | -5.8%
COc1ccc(C(=O)O/N=C(\N)c2ccccc2)c(OC)c1 | 2.1% | -36.3% | -77.7* | -16.0% | u | -0.5%
CC1=C(c2ccc(C)c(C)c2)S(=O)(=O)N=C1N1CCC(C(=O)N2CCCCC2)CC1 | -14.8% | -6.5% | 9.3 | -22.0% | x | -11.7%
CC(C)CCOc1ccc(C(=O)N2CCCC2C(=O)O)cc1 (stereo not drawn) | 3.5% | -2.1% | -15.3 | -7.2% | 5.9% | 15.0%
CCN(c1ccccc1)S(=O)(=O)c1ccc(NCC2COc3ccccc3O2)nc1 (stereo not drawn) | x | u | 7.9 | x | 11.2µM* | 6.0%
CCN(c1ccccc1)S(=O)(=O)c1ccc(NC(=O)c2nc(S(C)(=O)=O)ncc2Cl)cc1 | u | 28.2µM* | -99.6* | u | u | 0.398µM*
COc1cccc(CNC(=O)c2ccc(NC(=O)CC3SC(N4CCCCC4)=NC3=O)cc2)c1 (stereo not drawn) | -10.3% | -9.6% | 0.0 | -20.4% | 5.9% | -0.9%
COCCn1c(C)cc(O)c(C(c2ccc(F)cc2)N2CCN(c3ccccc3)CC2)c1=O (stereo not drawn) | -6.8% | -23.7% | 3.0 | -2.5% | x | 3.16µM*
Cc1ccc(OCC(=O)c2ccc(Cl)s2)c([N+](=O)[O-])n1 | -15.9% | 65.3% | 56.0 | -5.5% | -8.1% | 3.55µM*
CCOc1cc(/C=N/NC(=O)COc2ccc(Cl)cc2)ccc1OS(=O)(=O)c1ccccc1 | u | -23.6% | 32.6 | u | 5.01µM* | 9.6%
COc1cccc(OC)c1OCCCN1CCC(Cc2ccccc2)CC1 | -13.5% | 19.2% | -0.9 | -3.8% | 11.2µM* | -2.4%
CCOC(=O)/C(=N\Nc1ccc(OC)cc1)c1csc(Nc2ccccc2)n1 | -20.0% | x | -34.5 | -29.6% | 1µM* | -9.2%
SMILES | Vaccinia mCherry | FMDV inh | HCMV antiviral | Vaccinia Venus | HCV inh | Sm TGR inh
Cc1nc(N2CCN(c3ccccc3)CC2)nc2c1C(=O)CC(C)C2 (stereo not drawn) | x | 0.6% | -39.2 | x | 11.2µM* | -24.8%
Nc1nnc(CCS(=O)(=O)c2cc(Cl)ccc2Cl)s1 | -0.7%[1.46 µM] | -9.0% | -6.5 | -5.8% | 17.8% | 4.6%
CC(/C=N/NC(=O)c1cccs1)=C\c1ccco1 | -8.8% | 90.9% | -32.0 | -4.7% | -21.3% | 31.6µM*
Cn1c(=O)n(C)c2cc(NS(=O)(=O)c3ccc4c(c3)CCCC4)ccc21 | x | u | -107.1* | x | u | 1.5%
Cc1ccc(C(=O)N2CCc3ccccc32)cc1[N+](=O)[O-] | -5.1% | 5.6% | 48.4 | -7.6% | -4.8% | -13.5%
Cc1cc(N(C)Cc2ccccc2)nc2cc(O)ccc12 | -17.1% | 14.8% | -36.5 | -6.5% | -25.3% | 2.6%
O=C(NCc1ccccn1)Nc1cc(Cl)cc(Cl)c1 | x | 2.2% | -24.1 | x | -24.9% | 92.8%
Cc1csc(CN(C)C(=O)CC2C(=O)NCCN2Cc2ccc(F)cc2Cl)n1 (stereo not drawn) | x | -9.3% | -32.1 | x | 0.8% | 12.6µM*
Cc1cccc(N=C2NC(=O)/C(=C/c3cccn3C)S2)c1C | -22.8% | 4.1% | u | 0.8% | u | u
COc1ccc(CCNC(=O)c2ccc(CS(=O)(=O)Cc3ccc(C)cc3)o2)cc1OC | i | -11.5% | u | -21.8% | x | x
Cn1cc(C(=O)C(=O)N2CCOCC2)c2ccccc21 | x | -14.4% | 10.8 | x | 7.8% | 1.3%
CN(C)C(=S)Oc1ccccc1-c1ccccc1OC(=S)N(C)C | -7.4% | -17.0% | -13.1 | 3.3% | u | 6.6%
O=C1c2ccccc2C(=O)N1N=Cc1ccc2c(c1)OCO2 | i | 41.3% | -2.9 | -13.3% | x | x
O=C(Nc1nccs1)C1CC=CCC1 (stereo not drawn) | -11.2% | 11.7% | -69.3* | -6.3% | 7.6% | -15.3%
CC(/C=N/NC(=O)Cc1cccs1)=C\c1ccco1 | x | 21.1% | 24.6 | x | u | u
CCCCn1c(CCCNC(=O)c2cccc(C)c2)nc2ccccc21 | -19.8% | -4.3% | -33.6 | -15.2% | x | 2.0%
C[C@@H]1CN([C@H](C)CO)C(=O)CCCn2nncc2CO[C@H]1CN(C)Cc1ccc(-c2ccccc2)cc1 | -2.1% | -23.0% | -9.0 | -13.8% | x | x
Cc1ccc(NC(=O)CSc2nncn2C)c(C)c1 | 12.7% | -15.5% | -104.9* | 5.9% | x | 2.4%
